Measured values as given in ChEMBL document CHEMBL2218924, “A broad activity screen in support of a chemogenomic map for kinase signalling research and drug discovery” (Biochem J, 2013).

How the values were obtained:
[1] = target: T1, cGMP-dependent protein kinase 1 (Homo sapiens) (UniProt Q13976); conditions: at 1 µM
T1 sequence (whole entry): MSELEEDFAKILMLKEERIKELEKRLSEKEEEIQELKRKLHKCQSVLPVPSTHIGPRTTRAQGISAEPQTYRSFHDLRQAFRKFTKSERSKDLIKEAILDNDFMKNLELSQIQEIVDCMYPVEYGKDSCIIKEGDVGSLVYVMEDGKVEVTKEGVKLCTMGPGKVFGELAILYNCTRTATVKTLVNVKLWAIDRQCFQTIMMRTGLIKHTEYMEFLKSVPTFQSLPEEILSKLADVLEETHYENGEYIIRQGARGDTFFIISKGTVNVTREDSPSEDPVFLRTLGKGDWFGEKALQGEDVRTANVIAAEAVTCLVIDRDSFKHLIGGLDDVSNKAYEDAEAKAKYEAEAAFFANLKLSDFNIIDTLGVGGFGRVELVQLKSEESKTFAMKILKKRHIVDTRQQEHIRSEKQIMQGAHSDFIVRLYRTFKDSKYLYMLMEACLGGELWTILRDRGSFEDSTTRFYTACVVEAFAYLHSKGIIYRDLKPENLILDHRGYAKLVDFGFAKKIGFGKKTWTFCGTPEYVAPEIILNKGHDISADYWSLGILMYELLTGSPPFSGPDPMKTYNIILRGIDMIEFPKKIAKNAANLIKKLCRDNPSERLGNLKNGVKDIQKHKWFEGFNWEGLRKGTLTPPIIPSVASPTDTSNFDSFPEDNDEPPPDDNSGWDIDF

[2] = target: T1, cGMP-dependent protein kinase 1 (Homo sapiens); conditions: at 10 µM
[3] = target: T1, cGMP-dependent protein kinase 1 (Homo sapiens); conditions: at 1 µM; remark: listed apart in the source
[4] = target: T1, cGMP-dependent protein kinase 1 (Homo sapiens); conditions: at 10 µM; remark: listed apart in the source
[5] = target: T2, MAP kinase-activated protein kinase 5 (Homo sapiens) (UniProt Q8IW41); conditions: at 1 µM
T2 sequence (whole entry): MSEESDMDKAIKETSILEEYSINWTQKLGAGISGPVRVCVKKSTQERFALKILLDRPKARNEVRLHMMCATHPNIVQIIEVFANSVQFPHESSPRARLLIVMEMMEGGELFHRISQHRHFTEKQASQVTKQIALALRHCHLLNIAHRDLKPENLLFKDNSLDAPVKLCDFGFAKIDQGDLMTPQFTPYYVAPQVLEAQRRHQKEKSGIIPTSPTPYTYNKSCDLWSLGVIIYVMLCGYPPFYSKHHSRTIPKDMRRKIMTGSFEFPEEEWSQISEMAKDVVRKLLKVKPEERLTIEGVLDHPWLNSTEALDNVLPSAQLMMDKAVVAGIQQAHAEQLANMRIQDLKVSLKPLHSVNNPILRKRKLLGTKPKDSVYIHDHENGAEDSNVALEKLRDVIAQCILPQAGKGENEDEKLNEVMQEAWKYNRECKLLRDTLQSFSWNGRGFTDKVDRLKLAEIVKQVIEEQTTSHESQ

[6] = target: T2, MAP kinase-activated protein kinase 5 (Homo sapiens); conditions: at 10 µM
[7] = target: Serine/threonine-protein kinase N2 (Homo sapiens) (UniProt Q16513); conditions: at 1 µM
[8] = target: Serine/threonine-protein kinase N2 (Homo sapiens) (UniProt Q16513); conditions: at 10 µM
[9] = target: Tyrosine-protein kinase FRK (Homo sapiens) (UniProt P42685); conditions: at 1 µM
[10] = target: Tyrosine-protein kinase FRK (Homo sapiens) (UniProt P42685); conditions: at 10 µM
[11] = target: T3, Phosphorylase b kinase gamma catalytic chain, liver/testis isoform (Homo sapiens) (UniProt P15735); conditions: at 10 µM
T3 sequence (whole entry): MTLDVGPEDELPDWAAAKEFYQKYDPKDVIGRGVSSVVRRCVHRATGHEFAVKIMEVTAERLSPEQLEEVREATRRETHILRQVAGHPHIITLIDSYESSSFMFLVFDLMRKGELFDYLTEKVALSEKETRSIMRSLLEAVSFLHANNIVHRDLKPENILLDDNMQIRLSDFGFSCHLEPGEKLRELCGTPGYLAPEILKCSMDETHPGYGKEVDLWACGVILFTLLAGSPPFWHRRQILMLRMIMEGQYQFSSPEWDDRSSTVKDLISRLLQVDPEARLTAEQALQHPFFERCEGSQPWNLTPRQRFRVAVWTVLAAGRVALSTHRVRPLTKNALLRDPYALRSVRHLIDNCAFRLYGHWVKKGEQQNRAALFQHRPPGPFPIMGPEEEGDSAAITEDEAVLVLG

[12] = target: Serine/threonine-protein kinase pim-1 (Homo sapiens) (UniProt P11309); conditions: at 1 µM
[13] = target: Serine/threonine-protein kinase pim-1 (Homo sapiens) (UniProt P11309); conditions: at 10 µM
[14] = target: Serine/threonine-protein kinase pim-2 (Homo sapiens) (UniProt Q9P1W9); conditions: at 1 µM
[15] = target: Serine/threonine-protein kinase pim-2 (Homo sapiens) (UniProt Q9P1W9); conditions: at 10 µM
[16] = target: Serine/threonine-protein kinase PLK1 (Homo sapiens) (UniProt P53350); conditions: at 1 µM
[17] = target: Serine/threonine-protein kinase PLK1 (Homo sapiens) (UniProt P53350); conditions: at 10 µM
[18] = target: T3, Phosphorylase b kinase gamma catalytic chain, liver/testis isoform (Homo sapiens); conditions: at 1 µM
[19] = target: Serine/threonine-protein kinase pim-3 (Homo sapiens) (UniProt Q86V86); conditions: at 10 µM
[20] = target: Serine/threonine-protein kinase pim-3 (Homo sapiens) (UniProt Q86V86); conditions: at 1 µM

Chain of Tyrosine-protein kinase FRK (Homo sapiens) (P42685 whole entry, canonical isoform): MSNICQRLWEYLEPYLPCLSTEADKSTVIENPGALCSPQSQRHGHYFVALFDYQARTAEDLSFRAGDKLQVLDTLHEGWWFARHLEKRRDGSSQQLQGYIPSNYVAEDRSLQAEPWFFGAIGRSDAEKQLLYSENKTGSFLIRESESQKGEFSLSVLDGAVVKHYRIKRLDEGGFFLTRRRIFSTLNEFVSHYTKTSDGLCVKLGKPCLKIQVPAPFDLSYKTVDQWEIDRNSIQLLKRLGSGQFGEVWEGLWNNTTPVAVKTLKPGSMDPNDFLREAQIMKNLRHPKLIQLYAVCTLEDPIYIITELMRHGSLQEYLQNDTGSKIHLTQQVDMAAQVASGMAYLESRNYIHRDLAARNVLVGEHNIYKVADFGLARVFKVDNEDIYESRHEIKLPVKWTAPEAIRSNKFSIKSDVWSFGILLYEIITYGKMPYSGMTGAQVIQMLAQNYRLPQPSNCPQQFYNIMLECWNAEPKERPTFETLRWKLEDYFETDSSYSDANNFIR
Chain of Serine/threonine-protein kinase N2 (Homo sapiens) (Q16513 whole entry, looked up): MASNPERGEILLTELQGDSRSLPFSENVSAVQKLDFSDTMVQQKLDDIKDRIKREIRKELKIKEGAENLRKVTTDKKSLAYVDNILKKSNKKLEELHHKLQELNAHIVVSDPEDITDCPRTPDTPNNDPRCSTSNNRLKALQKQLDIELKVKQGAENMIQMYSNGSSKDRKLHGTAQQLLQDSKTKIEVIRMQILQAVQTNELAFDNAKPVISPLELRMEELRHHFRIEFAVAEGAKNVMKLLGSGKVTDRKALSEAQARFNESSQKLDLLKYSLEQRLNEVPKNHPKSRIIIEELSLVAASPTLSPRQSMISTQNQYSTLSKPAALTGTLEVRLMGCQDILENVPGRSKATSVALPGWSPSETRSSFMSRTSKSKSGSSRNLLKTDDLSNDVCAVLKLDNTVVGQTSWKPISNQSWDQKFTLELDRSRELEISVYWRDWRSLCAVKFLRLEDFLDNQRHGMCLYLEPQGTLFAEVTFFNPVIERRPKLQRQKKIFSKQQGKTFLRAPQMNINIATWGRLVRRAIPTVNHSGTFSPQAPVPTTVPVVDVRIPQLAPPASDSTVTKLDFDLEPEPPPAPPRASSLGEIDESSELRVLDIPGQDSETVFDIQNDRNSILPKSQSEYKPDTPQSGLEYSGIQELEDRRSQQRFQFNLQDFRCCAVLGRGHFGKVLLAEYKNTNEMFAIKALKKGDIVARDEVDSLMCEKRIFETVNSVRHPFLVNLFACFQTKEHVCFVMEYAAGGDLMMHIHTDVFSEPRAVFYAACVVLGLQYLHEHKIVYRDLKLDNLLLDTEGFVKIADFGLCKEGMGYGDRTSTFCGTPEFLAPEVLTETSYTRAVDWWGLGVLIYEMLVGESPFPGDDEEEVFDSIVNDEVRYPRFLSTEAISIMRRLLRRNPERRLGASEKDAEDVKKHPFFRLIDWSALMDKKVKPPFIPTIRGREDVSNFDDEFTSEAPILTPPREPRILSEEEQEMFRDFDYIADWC
Chain of Serine/threonine-protein kinase PLK1 (Homo sapiens) (P53350 whole entry, canonical isoform): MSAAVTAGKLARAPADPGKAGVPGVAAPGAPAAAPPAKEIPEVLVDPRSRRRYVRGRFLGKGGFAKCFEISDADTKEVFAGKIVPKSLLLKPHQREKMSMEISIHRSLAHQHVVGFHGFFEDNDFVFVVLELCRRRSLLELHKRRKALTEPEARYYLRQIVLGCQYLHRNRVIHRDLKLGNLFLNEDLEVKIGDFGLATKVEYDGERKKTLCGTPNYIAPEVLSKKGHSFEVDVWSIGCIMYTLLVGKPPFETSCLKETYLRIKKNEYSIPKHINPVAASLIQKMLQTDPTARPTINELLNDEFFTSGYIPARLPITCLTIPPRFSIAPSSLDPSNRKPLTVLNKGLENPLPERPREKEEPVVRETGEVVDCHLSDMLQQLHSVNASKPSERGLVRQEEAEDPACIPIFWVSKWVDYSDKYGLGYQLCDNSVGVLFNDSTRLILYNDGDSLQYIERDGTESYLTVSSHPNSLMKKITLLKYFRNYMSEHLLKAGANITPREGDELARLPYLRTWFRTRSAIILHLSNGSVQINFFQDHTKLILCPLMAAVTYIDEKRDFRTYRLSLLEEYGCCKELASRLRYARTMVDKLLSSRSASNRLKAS
Chain of Serine/threonine-protein kinase pim-2 (Homo sapiens) (Q9P1W9 whole entry, looked up): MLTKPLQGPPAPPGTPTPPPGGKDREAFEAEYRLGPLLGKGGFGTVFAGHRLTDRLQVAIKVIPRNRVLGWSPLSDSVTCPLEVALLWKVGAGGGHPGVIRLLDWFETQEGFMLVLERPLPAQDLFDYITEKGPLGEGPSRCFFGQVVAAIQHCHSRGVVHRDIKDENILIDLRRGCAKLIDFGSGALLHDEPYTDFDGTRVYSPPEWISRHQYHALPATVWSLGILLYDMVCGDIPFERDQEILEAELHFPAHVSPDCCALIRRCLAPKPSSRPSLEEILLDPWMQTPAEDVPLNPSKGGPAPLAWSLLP
Chain of Serine/threonine-protein kinase pim-1 (Homo sapiens) (P11309 whole entry, looked up): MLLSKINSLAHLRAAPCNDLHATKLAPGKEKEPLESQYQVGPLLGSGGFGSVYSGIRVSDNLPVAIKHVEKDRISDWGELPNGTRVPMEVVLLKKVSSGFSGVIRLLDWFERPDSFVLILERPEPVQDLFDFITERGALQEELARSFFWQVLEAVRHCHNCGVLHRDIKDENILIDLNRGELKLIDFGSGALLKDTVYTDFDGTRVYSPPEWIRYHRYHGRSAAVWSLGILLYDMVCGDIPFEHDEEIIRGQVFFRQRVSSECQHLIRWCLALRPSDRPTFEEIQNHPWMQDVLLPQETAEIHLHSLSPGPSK

SMILES | residual activity [1] [%] | residual activity [2] [%] | residual activity [3] [%] | residual activity [4] [%] | residual activity [5] [%] | residual activity [6] [%] | residual activity [7] [%] | residual activity [8] [%] | residual activity [9] [%] | residual activity [10] [%] | residual activity [11] [%] | residual activity [12] [%] | residual activity [13] [%] | residual activity [14] [%] | residual activity [15] [%] | residual activity [16] [%] | residual activity [17] [%] | residual activity [18] [%] | residual activity [19] [%] | residual activity [20] [%]
O=C(NC(NC(=S)Nc1ccc(F)c([N+](=O)[O-])c1)C(Cl)(Cl)Cl)C(c1ccccc1)c1ccccc1 (stereo not drawn) | 96 | 92 | 97 | 73 | 87 | 49 | 94 | 102 | 71 | 47 | 90 | 102 | 67 | 90 | 70 | 102 | 98 |  |  | 
Nc1ncnc2[nH]nc(Nc3ccc(F)cc3)c12 | 100 | 79 | 95 | 79 | 109 | 91 | 107 | 80 |  | 38 | 99 | 115 | 53 | 133 | 99 |  | 77 | 102 | 69 | 
CCCC(=O)Oc1ccc2[nH]c(C(=O)c3cc4ccccc4[nH]3)cc2c1 | 101 | 127 | 79 | 78 | 72 | 44 | 86 | 93 | 92 | 85 | 96 | 101 | 121 |  | 98 | 86 | 58 | 95 | 96 | 93
O=C1Nc2ccccc2/C1=C\c1c(Cl)[nH]c2ccccc12 |  | 84 |  | 72 |  |  |  |  | 83 | 73 | 87 |  | 26 | 73 | 16 | 86 | 75 | 87 |  | 
O=C1Cc2c([nH]c3ccc(Br)cc23)-c2ccccc2N1 | 98 | 97 | 83 | 74 | 97 | 70 | 60 | 26 | 68 | 40 | 89 | 75 | 56 | 100 | 79 | 76 | 75 | 120 | 79 | 83
NC(=O)Nc1sc(-c2ccc(F)cc2)cc1C(N)=O | 87 | 73 | 84 | 43 | 96 | 58 | 82 | 27 | 63 | 19 | 69 | 95 | 43 | 93 | 60 |  |  | 105 |  | 
Cn1c2ccccc2c2c3c(c4c5ccccc5n(CCC#N)c4c21)CNC3=O |  |  |  |  |  |  | 11 | 10 | 42 | 33 | 2 | 18 | 22 | 25 | 40 |  | 66 | 1 |  | 58
COc1ccc(Cl)cc1NC(=O)Nc1cc(C)nc2ccccc12 |  |  | 79 | 88 |  |  |  |  | 94 | 129 | 53 | 87 | 97 |  |  | 95 | 82 | 92 | 99 | 96
COc1cc2c(cc1OC)-c1n[nH]c(Nc3cccc(F)c3)c1C2 |  |  |  |  | 47 | 65 |  |  |  |  |  | 78 | 112 |  |  | 65 | 61 |  |  | 
NCCNc1ncc(C(N)=O)c(Nc2cccc(C(F)(F)F)c2)n1 |  |  |  |  | 42 | 11 |  |  |  |  | 22 | 82 | 38 |  | 60 | 100 | 73 | 64 |  | 
NC(=O)c1cccc(-c2cc(Nc3ccc(OC(F)(F)F)cc3)ncn2)c1 |  |  |  |  |  | 78 |  |  |  |  |  | 89 | 100 |  |  |  | 88 |  |  | 
O=C1NC(=O)C(c2cn(CCCO)c3ncccc23)=C1c1cnccn1 |  |  | 98 | 74 |  |  | 100 | 87 |  |  |  | 72 | 50 | 49 | 43 | 87 | 82 | 97 | 16 | 46
Nc1nccc(-c2c(-c3ccc(F)cc3)ncn2C2CCNCC2)n1 |  |  |  |  | 118 | 112 |  | 82 |  |  | 114 | 75 | 26 | 120 |  |  |  | 125 |  | 
N#C/C(=C\c1ccc(O)c(O)c1)C(=O)NCc1ccccc1 |  |  |  |  | 72 | 59 |  |  |  |  |  | 74 | 70 |  |  | 86 | 64 |  |  | 
CCOC(=O)c1c(C)[nH]c(/C=C2\C(=O)Nc3ccccc32)c1C |  |  |  |  | 88 | 81 |  |  |  |  | 92 | 72 |  |  |  |  | 74 | 87 |  | 
Nc1ncnc2c1cnn2-c1ccccc1 |  |  |  |  | 94 |  | 85 | 79 |  | 90 | 90 |  | 126 |  | 94 | 100 | 86 | 97 | 97 | 101
